The panel holds about 79,000 compounds, 15% with a hit somewhere; the sample as a whole holds those more often. Activity calls are given as the source filed them. Cut-off read from the data, not from the text of the source: active = growth inhibition above about 70%; inactive = the rest.
Experiments:
[1] = NCI Yeast Anticancer Drug Screen. Data for the rad52 strain (AID 147);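 note: 0% = growth of vehicle-treated control cultures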; conditions: S. cerevisiae rad52 mutant growth inhibition, hits give high values
Method in brief: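 Read-out: growth inhibition versus vehicle-treated controls. Cells were a DNA repair-deficient yeast strain treated with compounds.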

[2] = NCI Yeast Anticancer Drug Screen. Data for the wt1 strain (AID 149);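 note: 0% = growth of vehicle-treated wt1 cultures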; conditions: S. cerevisiae wt1 strain (SPY 50644) growth inhibition, hits give high values
Method in brief: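 The wt1 strain was treated with compounds, and growth was compared with vehicle-treated cultures to give inhibition.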

[3] = NCI Yeast Anticancer Drug Screen. Data for the rad50EPP+ strain (AID 151);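 note: 0% = growth of vehicle-treated control cultures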; conditions: S. cerevisiae rad50 mutant strain, hits give high values
Method in brief: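 Growth inhibition read against vehicle controls in rad50EPP+ yeast, a strain altered in DNA damage repair, after compound exposure.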

[4] = NCI Yeast Anticancer Drug Screen. Data for the mgt1 strain (AID 153); conditions: S. cerevisiae mgt1 mutant growth inhibition, hits give high values
Method in brief: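 mgt1 yeast grown with test compound; read-out is growth inhibition versus vehicle-treated cultures.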

[5] = NCI Yeast Anticancer Drug Screen. Data for the rad50 strain (AID 155);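 note: 0% = growth of vehicle-only cultures of the same strain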; conditions: S. cerevisiae rad50 strain growth inhibition, hits give high values
Method in brief: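 Cells are treated with compound, grown, and their growth is then scored against vehicle-only cultures of the same repair-deficient yeast strain.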

[6] = NCI Yeast Anticancer Drug Screen. Data for the mec2-1 strain (AID 157); conditions: S. cerevisiae mec2-1 strain, hits give high values
Method in brief: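 Yeast mec2-1 mutant treated with compound. Readout: growth inhibition vs vehicle controls.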

[7] = NCI Yeast Anticancer Drug Screen. Data for the rad14 strain (AID 159);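 note: 0% = growth of vehicle-treated control cultures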; conditions: S. cerevisiae rad14 strain growth inhibition, hits give high values
Method in brief: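 Readout: yeast growth inhibition, referenced to vehicle-only cultures. Strain bears a defined alteration in DNA damage repair.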

[8] = NCI Yeast Anticancer Drug Screen. Data for the sgs1 mgt1 strain (AID 161);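 note: 0% = growth of cultures given vehicle only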; conditions: S. cerevisiae sgs1 mgt1 strain, hits give high values
Method in brief: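 Read-out: growth inhibition vs vehicle controls. Cells: mutant yeast strain deficient in DNA damage repair.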

[9] = NCI Yeast Anticancer Drug Screen. Data for the cln2 rad14 strain (AID 165);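 note: 0% = growth equal to vehicle treated cultures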; conditions: S. cerevisiae cln2 rad14 strain, hits give high values
Method in brief: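 cln2 rad14 yeast strain; compound exposure; growth inhibition read vs vehicle controls.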

[10] = NCI Yeast Anticancer Drug Screen. Data for the bub3 strain (AID 167); conditions: S. cerevisiae bub3 mutant strain, hits give high values
Method in brief: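 Part of a panel of yeast mutants defective in DNA damage repair or cell cycle regulation. Each strain is grown with compound, and inhibition is calculated relative to solvent-treated cultures.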

[11] = NCI Yeast Anticancer Drug Screen. Data for the wt2 strain (AID 169);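 note: 0% = growth of vehicle-treated yeast cultures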; conditions: S. cerevisiae wt2 strain growth inhibition, hits give high values
Method in brief: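 Read-out: growth inhibition versus vehicle-treated control cultures after compound exposure of the yeast strain.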

[12] = NCI Yeast Anticancer Drug Screen. Data for the mlh1 strain (AID 171);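 note: 0% = growth of vehicle-treated control cultures of the same strain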; conditions: S. cerevisiae mlh1 strain growth inhibition, hits give high values
Method in brief: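 Read-out: growth inhibition versus vehicle controls. Strain: engineered yeast with a defined DNA repair or cell cycle defect, compound-treated.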

[13] = NCI Yeast Anticancer Drug Screen. Data for the sgs1 strain (AID 173);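 note: 0% = growth of vehicle-only control cultures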; conditions: S. cerevisiae sgs1 mutant, hits give high values
Method in brief: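 Read-out: yeast growth inhibition relative to vehicle controls, following compound exposure of a strain with a defined DNA repair/cell cycle alteration.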

[14] = NCI Yeast Anticancer Drug Screen. Data for the mlh1 rad18 strain (AID 175); conditions: S. cerevisiae mlh1 rad18 strain growth inhibition, hits give high values
Method in brief: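 Yeast w/ defined DNA-repair lesions; compound exposure; growth vs vehicle controls → % inhibition.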

[15] = NCI Yeast Anticancer Drug Screen. Data for the rad18 strain (AID 177); conditions: S. cerevisiae rad18 mutant growth inhibition, hits give high values
Method in brief: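 Readout: growth inhibition vs vehicle controls. Cells: genetically altered yeast strain, DNA repair defect.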

[16] = at 5.0 µM (retest, dose inferred, filed as 0.5)
[17] = at 50.0 µM (retest, dose inferred, filed as 5.0)

Measured: growth inhibition

COc1ccc(Br)c(C(=O)Sc2nnnn2-c2cccc(Cl)c2)c1
active: [1]; at 100.0 µM 96% | [2]; at 100.0 µM 93% | [3]; at 100.0 µM 92% | [4]; at 100.0 µM 95% | [5]; [17] 71% | [5]; at 50.0 µM 87.6% | [5]; at 100.0 µM 93% | [6]; [17] 72% | [6]; at 50.0 µM 88.9% | [6]; at 100.0 µM 94% | [7]; at 100.0 µM 89% | [8]; [17] 89% | [8]; at 50.0 µM 87.8% | [9]; [17] 83% | [9]; at 50.0 µM 76.2% | [10]; [17] 81% | [10]; at 50.0 µM 88.2% | [10]; at 100.0 µM 93% | [11]; at 100.0 µM 93% | [12]; at 100.0 µM 92% | [13]; at 100.0 µM 94% | [14]; at 50.0 µM 85% | [15]; at 100.0 µM 93%
inactive: [1]; at 1.2 µM 23% | [1]; at 3.7 µM 29% | [1]; at 11.0 µM 24% | [1]; at 33.0 µM 43% | [2]; at 1.2 µM 5% | [2]; at 3.7 µM 17% | [2]; at 11.0 µM 22% | [2]; at 33.0 µM 33% | [3]; at 1.2 µM 3% | [3]; at 3.7 µM -19% | [3]; at 11.0 µM 9% | [3]; at 33.0 µM 65% | [4]; at 1.2 µM -10% | [4]; at 3.7 µM 11% | [4]; at 11.0 µM 16% | [4]; at 33.0 µM 30% | [5]; at 1.2 µM 2% | [5]; at 3.7 µM 21% | [5]; [16] 42% | [5]; at 11.0 µM 6% | [5]; at 33.0 µM 42% | [6]; at 1.2 µM 13% | [6]; at 3.7 µM -9% | [6]; [16] 40% | [6]; at 11.0 µM -14% | [6]; at 33.0 µM 12% | [7]; at 1.2 µM -8% | [7]; at 3.7 µM -5% | [7]; at 11.0 µM -30% | [7]; at 33.0 µM -16% | [8]; [16] -19% | [9]; [16] 58% | [10]; at 1.2 µM 13% | [10]; at 3.7 µM 11% | [10]; [16] 23% | [10]; at 11.0 µM -22% | [10]; at 33.0 µM 8% | [11]; at 1.2 µM -11% | [11]; at 3.7 µM -15% | [11]; at 11.0 µM -35% | [11]; at 33.0 µM -8% | [12]; at 1.2 µM -14% | [12]; at 3.7 µM -21% | [12]; at 11.0 µM -25% | [12]; at 33.0 µM 3% | [13]; at 1.2 µM 2% | [13]; at 3.7 µM 2% | [13]; at 11.0 µM 11% | [13]; at 33.0 µM 49% | [14]; [16] 47% | [14]; [17] 67% | [15]; at 1.2 µM -24% | [15]; at 3.7 µM -10% | [15]; at 11.0 µM -8% | [15]; at 33.0 µM 52%

Reference: PubChem BioAssay (NCI)
